Assay outcomes deposited in PubChem by several laboratories.
Compounds with a hit are over-represented: about 3.8% of the library has one in this group of screens.
Bfl-1 A1 inh: inhibitors of the anti-apoptotic protein A1, read as caspase activation | caspase activation, % (no concentration beside the values) | AID 2462 | 330,000 compounds, 0.066% hits | MEF A1-2A-BIM cells, Caspase-Glo 3/7 luminescence, 3 h; percent of clofoctol response, vehicle zero;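 active = over half of replicate activation scores above 10%, or exactly half above 10 with the replicate mean above 10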
Mdm2 MdmX PPI: inhibitors of human Mdm2/MdmX interaction; O15151+Q00987; SaOS-2 split-luciferase Mdm2/MdmX complementation, luminescence; inhibition, % at 8 µM; 330,000 compounds, 3% hits; AID 485346;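 active = inhibition of at least 50% at 8 µM in the primary screen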
Target sequence (O15151 whole entry, looked up): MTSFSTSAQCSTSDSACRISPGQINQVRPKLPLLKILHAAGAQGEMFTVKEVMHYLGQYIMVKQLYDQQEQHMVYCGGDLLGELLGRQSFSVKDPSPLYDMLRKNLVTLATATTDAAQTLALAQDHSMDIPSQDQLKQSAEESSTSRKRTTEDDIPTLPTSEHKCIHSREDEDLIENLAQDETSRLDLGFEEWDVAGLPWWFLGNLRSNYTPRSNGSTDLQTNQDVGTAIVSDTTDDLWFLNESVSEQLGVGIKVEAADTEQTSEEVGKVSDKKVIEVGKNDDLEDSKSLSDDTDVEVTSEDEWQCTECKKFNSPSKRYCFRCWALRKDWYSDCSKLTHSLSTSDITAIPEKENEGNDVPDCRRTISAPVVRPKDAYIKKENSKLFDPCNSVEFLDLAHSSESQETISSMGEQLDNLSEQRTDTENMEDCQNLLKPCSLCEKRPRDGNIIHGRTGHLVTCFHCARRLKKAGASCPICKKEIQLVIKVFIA
Target sequence (Q00987 whole entry, looked up): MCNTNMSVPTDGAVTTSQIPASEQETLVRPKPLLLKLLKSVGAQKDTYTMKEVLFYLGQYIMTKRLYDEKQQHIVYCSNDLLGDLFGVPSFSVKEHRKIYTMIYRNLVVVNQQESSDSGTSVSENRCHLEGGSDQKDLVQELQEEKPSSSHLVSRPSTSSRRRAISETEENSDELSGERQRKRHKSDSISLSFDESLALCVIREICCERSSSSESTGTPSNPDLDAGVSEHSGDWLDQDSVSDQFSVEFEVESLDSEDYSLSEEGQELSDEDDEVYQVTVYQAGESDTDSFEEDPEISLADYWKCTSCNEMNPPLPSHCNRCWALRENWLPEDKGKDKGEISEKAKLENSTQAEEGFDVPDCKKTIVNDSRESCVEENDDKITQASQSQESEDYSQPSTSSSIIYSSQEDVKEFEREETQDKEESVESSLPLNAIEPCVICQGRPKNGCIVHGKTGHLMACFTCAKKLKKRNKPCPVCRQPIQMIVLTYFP
Jurkat NFkB inh: inhibitors of the PMA/ionomycin-induced NF-kB reporter in Jurkat cells; PMA/ionomycin-induced NF-kB luciferase reporter, luminescence; inhibition, % at 4 µM; 330,000 compounds, 0.53% hits; in the data active = inhibition above about 50%
NTR1 ag: activates human neurotensin receptor 1; AID 493036; P30989; NTR1-U2OS beta-arrestin-GFP spot imaging, agonist mode; activation, % at 20 µM; 330,000 compounds, 0.17% hits;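 active = activation at or above 40% of the spot to cytoplasm intensity ratio, with at least 20 cells analyzed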;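 note: 0% = DMSO without peptide and 100% = 100 nM NTR1 peptide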
Beta apoptosis: blocks beta cell apoptosis; INS-1E cytokine-induced death, ATP luminescence, 48 h; percent of positive-control rescue, neutral wells zero; protection from apoptosis, % (no concentration beside the values); 300,000 compounds, 0.8% hits;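 active = Every replicate reaches about 75%, or at least half do and their mean reaches it too, limit read from the data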;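 note: 0% = cytokine-treated negative control wells and 100% = positive control rescue; higher means more ATP so stronger rescue from cytokine killing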
697 NFkB inh: lowers PMA/ionomycin-induced NF-kB signal in 697 B cells; 697 B-cell NF-kB luciferase reporter, 16 h; inhibition, % at 4 µM; 330,000 compounds, 0.33% hits; in the data active = inhibition above about 35%
Mdm2 MdmX conf: confirmation of human Mdm2/MdmX interaction inhibitors; shares compounds with Mdm2 MdmX PPI; inhibition, % at 8 µM; AID 489028; 10,000 compounds, 55% hits; Mdm2-MdmX binding, luminescent assay; in the data active = inhibition above about 40%
Full FLuc ctr: inhibits full-length luciferase, flagging false Mdm2/MdmX hits | shares compounds with Mdm2 MdmX PPI | SaOS-2 full-length luciferase counterscreen, luminescence | inhibition, % at 8 µM | 6,200 compounds, 77% hits;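 active = mean inhibition at 8 µM reaching about 37%, which flags the compound as non-specific, limit read from the data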;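 note: p53-null SaOS-2 cells with luciferase driven by a doxycycline-inducible promoter; compound on cells about two nights before reading with doxycycline added after day one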
Starred values were filed as active, the others as inactive.

For O=C(Nc1cc(Cl)ccc1N1CCOCC1)c1ccc(=O)[nH]c1 the results were Bfl-1 A1 inh 0, Mdm2 MdmX PPI 8, Jurkat NFkB inh 14, NTR1 ag 2, Beta apoptosis 1 and 697 NFkB inh 6.
Cc1ccc(CNC(=O)c2ccc3c(=O)c(O)c(-c4ccc(C)cc4)[nH]c3c2)cc1 was read as Bfl-1 A1 inh -1, Mdm2 MdmX PPI 58*, Jurkat NFkB inh 39, NTR1 ag -3, Beta apoptosis 30, 697 NFkB inh -14, Mdm2 MdmX conf 55* and Full FLuc ctr 29.
`Cc1cc(C(=O)CSc2nnc(-c3ccc(F)cc3)o2)c(C)n1CC1COc2ccccc2O1` (centres undefined) gave Bfl-1 A1 inh 0, Mdm2 MdmX PPI 62*, Jurkat NFkB inh 14, NTR1 ag 8, Beta apoptosis -2, 697 NFkB inh 3 and Mdm2 MdmX conf 23.
For CCC(C)n1c(SCC(=O)Nc2cc(C)on2)nc2ccccc2c1=O (centres undefined) the results were Bfl-1 A1 inh 0, Mdm2 MdmX PPI 28, Jurkat NFkB inh 26, NTR1 ag 2, Beta apoptosis 4 and 697 NFkB inh -23.
For Cc1ccc(-c2[nH]c3cc(C(N)=O)ccc3c(=O)c2O)cc1 the results were Bfl-1 A1 inh -1, Mdm2 MdmX PPI 34, Jurkat NFkB inh 3, NTR1 ag -3, Beta apoptosis -4 and 697 NFkB inh -15.
Screening Cc1nc2c(-c3ccccc3)c(C)[nH]n2c(=O)c1Cc1ccccc1 returned Bfl-1 A1 inh 0, Mdm2 MdmX PPI 22, Jurkat NFkB inh -12, NTR1 ag 0, Beta apoptosis 26 and 697 NFkB inh 3.
COc1ccc(OC)c(/C=C(\C)C(=O)c2c(C)cc(C)[nH]c2=O)c1 was read as Bfl-1 A1 inh 0, Mdm2 MdmX PPI -1, Jurkat NFkB inh -21, NTR1 ag 4, Beta apoptosis -3 and 697 NFkB inh 5.
O=C(CNC(=O)c1ccco1)NNC(=O)c1cccc(Cl)c1 was read as Bfl-1 A1 inh 0, Mdm2 MdmX PPI 3, Jurkat NFkB inh 10, NTR1 ag -1, Beta apoptosis -8 and 697 NFkB inh 11.
For c1ccc(Oc2c3ccccc3nc3ccccc23)cc1 the results were Bfl-1 A1 inh 1, Mdm2 MdmX PPI 73*, Jurkat NFkB inh 14, NTR1 ag 19, Beta apoptosis 5, 697 NFkB inh -27 and Mdm2 MdmX conf 5.
For Cc1cccc(-n2cnc3c(c2=O)c2nc4ccccc4nc2n3Cc2ccco2)c1 the results were Bfl-1 A1 inh 0, Mdm2 MdmX PPI 54*, Jurkat NFkB inh 29, NTR1 ag 4, Beta apoptosis 8, 697 NFkB inh 2 and Mdm2 MdmX conf 26.
CSc1ccc(-c2nnn(CC(=O)NCc3ccccc3)n2)cc1 was read as Bfl-1 A1 inh 0, Mdm2 MdmX PPI 50, Jurkat NFkB inh 12, NTR1 ag 2, Beta apoptosis 2, 697 NFkB inh -10 and Mdm2 MdmX conf 30.
CC[C@]12c3[nH]c4cc(-c5ccco5)ccc4c3CCN1C(=O)[C@@H](CC(=O)NC/C=C(\C)CCC=C(C)C)C[C@@H]2C(=O)N1CCN(C(=O)c2ccco2)CC1 was read as Mdm2 MdmX PPI 56*, NTR1 ag 5, 697 NFkB inh -23 and Mdm2 MdmX conf -1.
`O=C1C(=O)N(Cc2cccs2)c2ccccc21` gave Bfl-1 A1 inh 0, Mdm2 MdmX PPI 13, Jurkat NFkB inh -4, NTR1 ag 4, Beta apoptosis -10 and 697 NFkB inh -7.
For COc1ccc(C=NNC(=O)c2ccccc2NS(=O)(=O)c2cccs2)cc1O the results were Bfl-1 A1 inh 1, Mdm2 MdmX PPI 16, Jurkat NFkB inh -8, NTR1 ag -1, Beta apoptosis -3 and 697 NFkB inh 3.
`COc1ccc(/C=N/Nc2cc(C)nc(-n3nc(C)cc3C)n2)c(OC)c1` gave Bfl-1 A1 inh -3, Mdm2 MdmX PPI 55*, Jurkat NFkB inh 13, NTR1 ag 14, Beta apoptosis 82*, 697 NFkB inh -6, Mdm2 MdmX conf 38 and Full FLuc ctr 48*.
`COc1ccc(NC(=O)c2ccc3c(c2)C(=O)N(Cc2ccncc2)C3=O)cc1S(N)(=O)=O` gave Bfl-1 A1 inh 2, Mdm2 MdmX PPI 35, Jurkat NFkB inh -1, NTR1 ag 2, Beta apoptosis -6 and 697 NFkB inh 2.
Screening COC(=O)C1=C(C(=O)OC)[C@@H]2N(Cc3ccccc3)c3ccccc3[C@@]23C[C@@H](C(=O)OC)N(C(=O)c2ccc(Br)cc2)C3=N1 returned Bfl-1 A1 inh 0, Mdm2 MdmX PPI 96*, Jurkat NFkB inh 33, NTR1 ag -1, Beta apoptosis 0, 697 NFkB inh 13, Mdm2 MdmX conf 86* and Full FLuc ctr 53*.
Cc1cccc(C(=O)CC(=O)c2cc(Cl)ccc2O)c1 was read as Bfl-1 A1 inh -1, Mdm2 MdmX PPI 62*, Jurkat NFkB inh 7, NTR1 ag 8, Beta apoptosis 44, 697 NFkB inh -37, Mdm2 MdmX conf 58* and Full FLuc ctr 39*.
For N#C/C(=N\Nc1cccc(Cl)c1)C(=O)c1ccccc1 the results were Bfl-1 A1 inh -2, Mdm2 MdmX PPI 71*, Jurkat NFkB inh 1, NTR1 ag 5, Beta apoptosis 47, 697 NFkB inh -39 and Mdm2 MdmX conf 20.
Screening COc1ccc(NS(=O)(=O)c2cccs2)cc1S(=O)(=O)N1CCOCC1 returned Bfl-1 A1 inh 0, Mdm2 MdmX PPI 18, Jurkat NFkB inh -1, NTR1 ag 3, Beta apoptosis -1 and 697 NFkB inh -4.
`OC(CN1CCN(c2cccc(C(F)(F)F)c2)CC1)c1c[nH]c2ccccc12` (centres undefined) gave Bfl-1 A1 inh 0, Mdm2 MdmX PPI 50, Jurkat NFkB inh 4, NTR1 ag 7, Beta apoptosis -5, 697 NFkB inh 11, Mdm2 MdmX conf 46* and Full FLuc ctr 64*.
O=C(NCCS(=O)(=O)N1CCN(c2cccc(Cl)c2)CC1)C1CC1 was read as Bfl-1 A1 inh 0, Mdm2 MdmX PPI -16, Jurkat NFkB inh 8, NTR1 ag -1, Beta apoptosis -2 and 697 NFkB inh 15.
`O=C(O)c1cccc2c1C(=O)c1ccc(-c3ccc(Cl)c(C(F)(F)F)c3)cc1S2(=O)=O` gave Bfl-1 A1 inh 0, Mdm2 MdmX PPI -7, Jurkat NFkB inh 1, NTR1 ag 0, Beta apoptosis -1 and 697 NFkB inh -17.
For COc1ccc(/C=C/C(=O)Nc2ccc3nc4n(c(=O)c3c2)CCCC4)cc1OC the results were Bfl-1 A1 inh 0, Mdm2 MdmX PPI 60*, Jurkat NFkB inh -4, NTR1 ag 2, Beta apoptosis 1, 697 NFkB inh -6 and Mdm2 MdmX conf 14.
